Assay [1] in a line: qHTS assay for small molecules that induce genotoxicity in human embryonic kidney cells expressing luciferase-tagged ATAD5 (AID 651632). Note: nearly all actives have a fitted effect of over 15% in size. The essentials: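 Cells were seeded at 2,000 per well, dosed with compound, and incubated 16 hr at 37C in 5% CO2. Luciferase activity was then quantified after a 30 min room-temperature incubation with Amplite.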
The nature of assay [2]: qHTS assay for small molecule agonists of the p53 signaling pathway - cell viability (AID 651633; calls by dose curve;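 note: p53RE-bla HCT reporter cells with a stable beta-lactamase p53 reporter; series mostly up to about 83 µM; nearly all actives have a fitted effect of over 30% in size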). The essentials:
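Viability counter-read: CellTiter-Glo luminescence (30 min, room temperature) in the same p53RE-bla plates. These plates had been exposed to compounds for 16 h at 37 C.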
A general note: qHTS replaces the single test concentration by a dilution series.

The nature of assay [3]: qHTS assay for small molecules that induce genotoxicity in human embryonic kidney cells expressing luciferase-tagged ATAD5 - cell viability (AID 651634; calls by dose curve; note: nearly all actives have a fitted effect of over 25% in size; note: potency is the fitted concentration of half-maximal effect). In outline: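 Cells (HEK293T, luciferase-tagged ATAD5) are seeded at 2,000 per well, dosed with compound or DMSO vehicle, and incubated 15.5 hr at 37C and 5% CO2. CellTiter-Fluor is added for 30 min before fluorescence is measured.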

Assay [4] can be described thus: qHTS assay for small molecule disruptors of the mitochondrial membrane potential - cell viability (AID 720634; calls by dose curve;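 note: human HepG2 liver cancer cells; series mostly up to about 83 µM; nearly all actives have a fitted effect of over 20% in size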). In outline:
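Cytotoxicity was measured by ATP quantitation in HepG2 wells that had first been treated with compound for 1 hr and stained with m-MPI dye; CellTiter-Glo incubation was 30 min at room temperature.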

The nature of assay [5]: qHTS assay for small molecule disruptors of the mitochondrial membrane potential (AID 720635). Note: potency is the fitted concentration of half-maximal effect. In outline:
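Mitochondrial membrane potential tracked with Mito-MPS dye, red aggregates (ex 540/em 590 nm) against green monomers (ex 490/em 535 nm). Compound treatment 1 hr at 37C, dye 30 min in HepG2.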

Assay [6] is described as follows: qHTS assay to test for compound auto fluorescence at 460 nm (blue) in HEK293 cells (AID 720678). In outline: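 Blue read-out at excitation 405 nm and emission 460 nm follows overnight compound exposure of HEK293 cells at 37C in 5% CO2. Activity is given as auto fluorescence equivalency to triamterene.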
Assay [7] is described as follows: qHTS assay to test for compound auto fluorescence at 590 nm (red) in HEK293 cells (AID 720679). In outline:
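Red channel, Ex/Em 540/590nm; signal expressed as equivalency to Rose Bengal sodium. HEK293, 2,000 cells/well, 10% dialyzed FBS; 23 nL compound pinned after 4-5 hr attachment; overnight 37C/5% CO2 before reading.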

The nature of assay [8]: qHTS assay for small molecule agonists of the p53 signaling pathway (AID 651631; calls by dose curve; note: nearly all actives have a fitted effect of over 15% in size). In outline:
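Quantitative high-throughput format: 4,000 p53RE-bla HCT-116 cells/well, 5 h pre-incubation, 16 h compound exposure at 37 °C, 2 h room-temperature substrate step, fluorescence intensity measured.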

Assay [9] can be described thus: qHTS assay to test for compound auto fluorescence at 590 nm (red) in HepG2 cells (AID 720674). In outline: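 We screened compounds on adherent HepG2 cells, incubating them for an hour at 37 C in 5% CO2 before reading emission at 590 nm under 540 nm excitation; values reflect equivalence to Rose Bengal sodium fluorescence.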
Assay [10] in a line: qHTS assay to test for compound auto fluorescence at 535 nm (green) in HepG2 cells (AID 720675).

Where “and” joins values, the source holds several entries; their conditions need not be identical. Identical values can stand only once. Records with an inconclusive call do not appear. Some structures have more than one record in an assay (separate samples or runs), and their calls can disagree. Calls of active or inactive are those of the source. Unless noted, calls come from the whole dose curve; as a rule, active = well fitted curve in the direction sought with a large enough effect in the repeat runs; inconclusive = weak or mixed curves; inactive = no such curve, though single readings can be large; an effect the other way counts as inactive or inconclusive.

As for `CC(C)(C)c1cc(Cc2cc(C(C)(C)C)c(O)c(C(C)(C)C)c2)cc(C(C)(C)C)c1O`, the call in assay [1], in [2], in assay [6] and in [7] was inactive. Also, the Potency result in assay [3], in [4] and in assay [5] was “inactive” each time.

Turning to `C=CCc1ccc(OC)c(OC)c1`, the call in [8], in assay [1], in assay [2], in assay [6] and in assay [7] was inactive. Also, the Potency entry in assay [3] and in [4] was “inactive” each time.

In the case of `O=C(O)c1ccc(S(=O)(=O)N(Cl)Cl)cc1`, the molecule was classed as inactive in assay [1], in assay [2], in assay [9], in [10], in assay [6] and in assay [7]. Besides, the Potency result in [3], in assay [4] and in [5] was “inactive” in each case.

With `CC1(C)S[C@@H]2[C@H](NC(=O)COc3ccccc3)C(=O)N2[C@H]1C(=O)O`, the outcome in [1], in assay [2], in assay [9], in assay [10], in assay [6] and in [7] was inactive. Besides, the Potency result in assay [3], in assay [4] and in assay [5] was “inactive” throughout.

Turning to `O=C(O)c1cc2ccccc2cc1O`, the molecule was classed as inactive in [1], in assay [2], in [10], in assay [6] and in assay [7]. Further, the Potency result in [3] and in [4] was “inactive” in each case. For the same molecule, in assay [5], the Potency is 54.1 µM (active) and 54.5 µM (active).

On to `CC(CCl)OP(=O)(OC(C)CCl)OC(C)CCl` (centres undefined), for which the molecule was called inactive in assay [1], in assay [2], in [9], in assay [6] and in assay [7]. Also, the Potency result in assay [3], in [4] and in assay [5] was “inactive” each time.

In the case of `CCNc1ccccc1`, the outcome in assay [1], in assay [2], in [6] and in assay [7] was inactive. The Potency result in assay [3] and in assay [4] was “inactive” in each case. In addition, the Potency in [5] is 24.8 µM (active) and inactive.

For `COCCOC(=O)c1ccccc1C(=O)OCCOC`, the molecule was classed as inactive in assay [1], in assay [2], in [10], in assay [6] and in [7]. The Potency entry in [3], in [4] and in assay [5] was “inactive” each time.

Regarding `COc1ccc([N+](=O)[O-])cc1N`, the outcome in assay [1], in [2], in [9], in [10], in [6] and in assay [7] was inactive. The Potency entry in assay [3] and in assay [4] was “inactive” in each case.

Take `CC(C)(Oc1ccc(CCNC(=O)c2ccc(Cl)cc2)cc1)C(=O)O`: the call in assay [1], in assay [2], in assay [9], in [10], in assay [6] and in assay [7] was inactive. Besides, the Potency result in [3], in [4] and in assay [5] was “inactive” in each case.

Regarding `O=C(O)c1ccc(C(=O)O)c(C(=O)O)c1`, the result in [1], in assay [2], in [9], in [10], in [6] and in assay [7] was inactive. The Potency result in assay [3], in assay [4] and in assay [5] was “inactive” in each case.

`O=S(=O)(O)c1ccc(N=Nc2c(O)ccc3cc(S(=O)(=O)O)ccc23)cc1`: the outcome in [1], in assay [2], in assay [9], in assay [10], in assay [6] and in [7] was inactive. Moreover, the Potency in [3] was 30.8 µM (active) and 30.6 µM (active). In addition, in assay [4], the Potency entry is “inactive”.

Take `Nc1nc(N)nc(-c2ccccc2)n1`: the call in assay [1], in assay [2], in assay [9], in [10], in [6] and in assay [7] was inactive. Also, the Potency entry in [3], in [4] and in assay [5] was “inactive” throughout.

Turning to `O=C(O)CCCCCCCCC(=O)O`, the molecule was classed as inactive in assay [1], in assay [2], in [10], in [6] and in [7]. Further, the Potency entry in assay [3], in assay [4] and in [5] was “inactive” throughout.

Take `O=C(OCC1CCC2OC2C1)C1CCC2OC2C1` (centres undefined): the result in assay [1], in assay [2], in [9], in assay [10], in [6] and in assay [7] was inactive. Also, the Potency result in assay [3], in assay [4] and in assay [5] was “inactive” throughout.

`C[C@]12CC[C@@H]3c4ccc(O)cc4CC[C@H]3[C@@H]1C[C@@H](O)[C@@H]2O`: the molecule was classed as inactive in [8], in assay [2], in assay [9], in assay [6] and in assay [7]. Also, the Potency result in [4] and in assay [5] was “inactive” throughout.

`Brc1ccc(Br)c(Br)c1`: the molecule was classed as inactive in assay [1], in [2], in assay [9], in assay [10], in [6] and in [7]. Further, the Potency result in assay [3] and in [4] was “inactive” each time.

`CCCCC(C=O)CC` (centres undefined): the outcome in assay [1], in assay [2], in assay [9], in assay [10], in assay [6] and in assay [7] was inactive. The Potency entry in assay [3] and in assay [4] was “inactive” each time.

For `CC(=O)Oc1ccc(C)cc1`, the outcome in assay [1], in [2], in assay [10], in assay [6] and in assay [7] was inactive. In addition, the Potency result in assay [3], in [4] and in assay [5] was “inactive” throughout.

`CC1(C)NC(=O)NC1=O`: the molecule was called inactive in assay [1], in assay [2], in assay [9], in assay [10], in [6] and in [7]. Further, the Potency result in assay [3], in assay [4] and in assay [5] was “inactive” each time.

Consider `c1ccc2c(c1)Cc1ccccc1-2`, for which the molecule was classed as inactive in [1], in assay [2], in assay [9], in [10], in assay [6] and in assay [7]. Moreover, the Potency entry in assay [3], in assay [4] and in [5] was “inactive” throughout.

As to `CCCCCCCCCCCCCCCC(=O)OC(C)C`, the molecule was called inactive in assay [1], in [2], in assay [10], in assay [6] and in assay [7]. For the same molecule, the Potency entry in assay [3], in assay [4] and in assay [5] was “inactive” in each case.

Regarding `CNC(=O)Oc1ccc2c(c1)[C@]1(C)CCN(C)[C@@H]1N2C`, the molecule was called inactive in assay [1], in assay [2], in assay [6] and in assay [7]. Moreover, the Potency result in [3] and in [4] was “inactive” in each case.

Consider `O=C1C(c2[nH]c3ccccc3c2O)=Nc2ccccc21`, for which the molecule was called inactive in assay [1], in assay [2], in [9], in assay [6] and in [7]. Further, the Potency entry in [3] and in assay [4] was “inactive” throughout.

For the molecule `CC(C)c1cccc(C(C)C)c1`, the molecule was classed as inactive in assay [1], in assay [6] and in assay [7]. For the same molecule, the Potency result in assay [3] and in assay [4] was “inactive” each time.

Turning to `CC(C)=CCl`, the molecule was classed as inactive in assay [1], in [2], in [10], in assay [6] and in assay [7]. Further, the Potency result in assay [3] and in [4] was “inactive” throughout.

On to `C=C(C)[C@H]1CC=C(C)C(=O)C1`, for which the molecule was classed as inactive in assay [1], in assay [2], in assay [9], in [10], in [6] and in assay [7]. Further, the Potency result in [3] and in assay [4] was “inactive” throughout.

Consider `CC(C)CC(=O)CC(C)CC(C)C` (centres undefined), for which the molecule was called inactive in assay [1], in assay [2], in assay [6] and in [7]. Also, the Potency entry in assay [3] and in [4] was “inactive” each time.

Source of the values: PubChem BioAssay (Tox21).
